Results published in PubChem BioAssay AID720541 (National Center for Advancing Translational Sciences (NCATS), 2013).
Screen size: about 1,300 compounds; about 420 (32%) were called active. Another 32% or so got no clear call; they are omitted. The list shows a part of the results. Values without a mark were called inactive. Calls follow the shape of the dose curve; as a rule, active = well fitted inhibition curve with a large enough effect; inconclusive = small, poorly fitted or top-dose-only effect; inactive = no such curve, though single readings can be large or run the other way.

What follows are compounds tested against C-terminal-binding protein 1 (Homo sapiens) (UniProt Q13363) (assay: qHTS for Inhibitors of the Phosphatase Activity of Eya2: Carboxyl-terminal binding protein (CtBP) Counterscreen for Cherry-picked Compounds). Conditions: purified protein-protein binding, AlphaScreen, 3 h; series mostly up to 46.1 µM; activity change, negative = inhibition: at the top concentration.
How it was run: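 AlphaScreen using 25 nM GST-E1A with 25 nM CtBP-6xHIS; compounds at 2.5 nM–46 uM final, 2 h at room temperature, then donor/acceptor beads (20 ug/mL) for 1 h in the dark. Signal normalized to E1A peptide inhibitor (maximum inhibition) and DMSO.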
% is scaled to controls: 0 for no effect and ±100 for the full control effect; potency is read from the fitted curve at half-maximal effect.
Also: nearly all actives have a fitted effect of over 65% in size.

| SMILES | Potency | activity change, negative = inhibition |
| --- | --- | --- |
| Cc1cc(C)cc(C(=O)NC(=S)Nc2ccc3c(c2)OCCO3)c1 | – | -1.79% |
| CN(C)C(C)(C)C#CC(O)(c1ccccc1)c1ccccc1 | – | 4.16% |
| COc1ccc([C@H]2CC(=O)C=C(c3ccnc4ccc(Cl)cc34)C2)cc1 | – | -17.1% |
| O=C(NC1CCCC1)c1cc(=O)[nH]c2ccccc12 | – | 20.1% |
| C/C(=C1/C=Nc2ccccc21)c1ccc(N(C)C)cc1 | 16.9 µM (active) | – |
| Cc1ccc(NC(=O)COc2ccc(S(=O)(=O)N3CCOCC3)cc2)cc1 | – | 1.7% |
| CCOC(=O)Cc1nnc(NC(=O)CSc2nnc3c(n2)[nH]c2ccccc23)s1 | 15.1 µM (active) | – |
| CNc1nc(-c2ccc3c(c2)CCN3C(=O)c2cccc(F)c2)cs1 | – | -25.3% |
| CCc1cnc2ccccc2c1/C=C/c1ccc(N(C)C)cc1 | 10.7 µM (active) | – |
| CCOc1ccc2c(c1)-c1c(ssc1=S)C(C)(C)N2C(=O)CSC1=NCCS1 | 15.1 µM (active) | – |
| Nc1ccccc1C(=O)NNc1c2ccccc2nc2ccccc12 | 6.75 µM (active) | – |
| COc1ccc(N(CC(=O)Nc2cccc(C(C)=O)c2)S(=O)(=O)c2ccc(NC(C)=O)cc2)cc1 | – | -14.5% |
| O=C(Nc1nc(-c2ccccn2)cs1)C1CC(=O)N(c2ccc3c(c2)OCCO3)C1 (configuration not stated) | 6.01 µM (active) | – |
| CC(=O)Nc1ccc(S(=O)(=O)N2C3CCCC2CC(NC(=O)C2CCCCC2)C3)cc1 (configuration not stated) | – | 1.48% |
| CCCc1nc(N2CCN(C)CC2)c2sc(=S)n(-c3ccccc3)c2n1 | – | -5.86% |
| Cc1ccc(-c2nc3ccccc3s2)cc1NC(=S)NC(=O)/C=C/c1ccco1 | – | 4.31% |
| COC(=O)c1c(-c2ccc3ccccc3c2)csc1NC(=O)Cc1ccc(OC)c(OC)c1 | – | -22.9% |
| Cc1cccc(-n2c(O)c(C=Nc3ccccc3)c3ccccc3c2=O)n1 | – | -17.4% |
| CCC(=O)N1c2ccc(S(=O)(=O)N3CCN(c4ccc([N+](=O)[O-])cc4)CC3)cc2CC1C (configuration not stated) | – | -6.96% |
| O=S(=O)(c1ccc(Cl)cc1)N1CCOCC1 | – | 9.26% |
| CSCCC(=O)Nc1nc(-c2ccccn2)cs1 | 12 µM (active) | – |
| NC(=O)c1c(NC(=O)c2ccc(N3C(=O)CCC3=O)cc2)sc2c1CCCC2 | 0.478 µM (active) | – |
| CN(C)S(=O)(=O)c1cccc(NC(=O)COc2ccccc2C(=O)Nc2ccccc2)c1 | 10.7 µM (active) | – |
| COc1ccc(/C=C/C(=O)Nc2cccc(S(=O)(=O)N3CCOCC3)c2)cc1OC | 15.1 µM (active) | – |

| SMILES | Potency | activity change, negative = inhibition |
| --- | --- | --- |
| CCS(=O)(=O)N1CCC(C(=O)Oc2ccc(Cl)cc2)CC1 | – | -17% |
| CC(C)OCCCNC(=O)c1ccccc1NC(=O)C1=CSCCO1 | – | -4.28% |
| Cn1c(=O)n(Cc2ccccc2)c(=O)c2c1nc(NCC1CCCO1)n2Cc1ccccc1 (configuration not stated) | – | -19% |
| Cc1cccc(N2CCN(C(=O)C3COc4ccccc4O3)CC2)c1C (configuration not stated) | – | 1.89% |
| COc1cc([C@H]2Oc3cc([C@H]4Oc5cc(O)cc(O)c5C(=O)[C@@H]4O)ccc3O[C@@H]2CO)ccc1O | – | -14.6% |
| Cc1sc(NC(=O)C2=COCCO2)c(C(N)=O)c1C | – | -82.8% |
| CC1=CC(C)(C)n2c(O)c(C3=NC(=S)NC3=O)c3cc(OC(=O)c4cccc5ccccc45)cc1c32 | – | -29.4% |
| COc1ccccc1NC(=O)NCCN1CCN(C(=O)Nc2ccccc2OC)CC1 | – | 4.79% |
| CC(=O)Oc1cccc(C(=O)Nc2cccc(C(=O)Nc3ccccc3C(=O)O)c2)c1 | 8.49 µM (active) | – |
| CCOc1cc(C(=O)NC(C)CCc2ccccc2)cc(OCC)c1OCC (configuration not stated) | – | 94% |
| COc1ccccc1NC(=O)CCCCCN1C(=O)c2cccc3cccc(c23)C1=O | – | -5.32% |
| N#C/C(=C\c1ccc(OC(=O)c2ccccn2)cc1)C(N)=O | 12 µM (active) | – |
| CC(=O)N1CCN(/[N+]([O-])=N/Oc2ccc([N+](=O)[O-])cc2[N+](=O)[O-])CC1 | – | 21.8% |
| Cn1ccc2c(N3CCCC3)cc3c(c21)C1CCC3C1 (configuration not stated) | 15.1 µM (active) | – |
| CCc1ccc2nc(N(CCN(C)C)C(=O)c3ccc4ncsc4c3)sc2c1 | – | -26.6% |
| COCCNC(=O)CCC(=O)NNc1nc2ccccc2c2nc(-c3ccccc3)nn12 | – | -29.3% |
| O=C(O)c1ccc2c(=O)n3cc(C(=O)c4ccccc4O)cc(Cl)c3nc2c1 | 12 µM (active) | – |
| Cc1ccc(S(=O)(=O)N2c3ccccc3-c3c(ssc3=S)C2(C)C)cc1 | 15.1 µM (active) | – |
| N[C@@H](Cc1cnc[nH]1)C(=O)Nc1ccc2ccccc2c1 | 19 µM (active) | – |
| Oc1ccc(Cl)cc1CNc1cccc2cccnc12 | 5.36 µM (active) | – |
| CCc1nc2ccc(C(=O)NCCCN(C)C)cn2c1N(C)Cc1ccc(OC)cc1 | – | -3.62% |
| O=C(O)c1ccc2c(c1)C(=O)N(c1ccc(/C=C/C(=O)c3ccccc3)cc1)C2=O | – | -12.8% |
| Cc1ccc(S(=O)(=O)N2CCOCC2)cc1NC(=O)CSc1nnc2cc(C)c3ccccc3n12 | 13.5 µM (active) | – |
